# IL-2 act = IL-2 activation | IL-2 activation reporter assay, cell-based qHTS; stimulated with anti-CD3/CD4/CD28 beads; in transgenic mouse T cells | activation, % (series mostly up to about 46 µM) | 360,000 compounds, 0.065% hits; also: 0% is about no effect
#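 Unstimulated transgenic mouse T cells, 750 per well, received compound and, after 60 minutes, anti-CD3/anti-CD4 bead plus anti-CD28 stimulation. EGFP and DsRed were quantified after 18 hours.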
# BRCA1 expr up = BRCA1 expression activation | 380,000 compounds, 1.1% hits | Potency, µM (top dose mostly 46.1 µM), without a hit: top-dose activation, most hits filed as activators | AID 624202 | MCF7-BRCA1-FFLuc reporter, luminescence, 48 h; response scale: scaled: vehicle 0%, 10 µM genistein 100%; active = well fitted activation curve with a large enough effect; inconclusive = small, poorly fitted or top-dose-only effect; inactive = no such curve, though single readings can be large or run the other way; also: potency is read from the fitted curve at half-maximal effect; nearly all actives have a fitted effect of over 80% in size
#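 Cells: MCF7-BRCA1-FFLuc, 2000/well. Exposure: 48 h, 37 °C, 5% CO2. Read: luminescence, 15 min post-substrate. Controls: genistein 10 microM (maximal activation), DMSO (neutral).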
# TRPML1 agonist = agonists of human TRPML1 channel | Q9GZU1 | TRPML1-expressing cells, Ca2+ dye fluorescence, FDSS | activation, % (test concentration not listed) | 410,000 compounds, 0.12% hits | AID 624414; also: 0% is about no effect
#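 TRPML1-DL cells, Tet-induced overnight (~16 h, 37 degrees C), loaded 45-90 min at room temperature with Ca8 no-wash calcium dye plus quencher. FDSS fluorescence: 10 s baseline, compound pin-transfer, 110 s agonist read, then EC80 54-4 (4uM final) and 110 s antagonist read.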
# PKM2 activator = increases activity of human pyruvate kinase M2; 260,000 compounds, 0.34% hits; purified PKM2, Kinase-Glo ATP luminescence, activation; response scale: 0% is enzyme alone, no compound; P14618; Potency, µM (series often up to 57.5 µM), inactives show at the top dose activation, actives largely listed as activators; active = well fitted activation curve with a large enough effect; inconclusive = small, poorly fitted or top-dose-only effect; inactive = no such curve, though single readings can be large or run the other way; also: potency is read from the fitted curve at half-maximal effect; % is scaled to controls: 0 for no effect and ±100 for the full control effect; nearly all actives have a fitted effect of over 55% in size
#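 Kinase-Glo luminescence reports ATP generated from ADP (0.1 mM) and PEP (0.5 mM) by purified hPK-M2 after 1 h at room temperature, pH 7.2 imidazole buffer; intermediate enzyme activity allows detecting inhibitors and activators.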
# PTAP TSG101 blk = blocks PTAP/TSG101 interaction to inhibit HIV-1 budding | Q99816 | Fluorescence polarization, FITC-PTAP peptide / Tsg101 binding | Potency, µM (doses to about 115 µM), for inactives: at the highest dose activity change, negative = inhibition, usual class: inhibitors | 340,000 tested, under 10 active | AID 493005; active = well fitted inhibition curve with a large enough effect in the main read-out, with a control signal flat, not every such curve was filed as active; inconclusive = small, poorly fitted or top-dose-only effect, or effect the other way, or a change in a side signal; inactive = no such curve, though single readings can be large or run the other way; also: potency is read from the fitted curve at half-maximal effect; % of control where 0% means no effect
# Target sequence (Q99816 whole entry, looked up): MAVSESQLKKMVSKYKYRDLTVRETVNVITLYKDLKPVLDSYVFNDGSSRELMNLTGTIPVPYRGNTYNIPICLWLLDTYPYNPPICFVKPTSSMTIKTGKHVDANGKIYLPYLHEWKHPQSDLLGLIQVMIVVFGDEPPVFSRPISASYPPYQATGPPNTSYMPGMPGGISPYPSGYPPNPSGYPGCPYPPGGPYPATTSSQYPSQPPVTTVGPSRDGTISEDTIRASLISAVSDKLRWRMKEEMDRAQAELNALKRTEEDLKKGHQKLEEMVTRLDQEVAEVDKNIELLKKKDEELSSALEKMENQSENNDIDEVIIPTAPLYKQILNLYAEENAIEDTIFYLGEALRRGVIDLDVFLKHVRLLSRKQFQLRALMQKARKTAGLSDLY
#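 Fluorescence anisotropy tracks displacement of a FITC-tagged PTAP peptide (50 nM) from the Tsg101 binding domain (10 uM), following a 20 min room-temperature incubation at pH 7.5.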
# TRPML1 inh = human mucolipin-1 channel inhibition; Q9GZU1; TRPML1-inducible cells, Ca2+ dye fluorescence, FDSS; active compounds read low; inhibition of EC80 agonist-evoked calcium signal; activity change, negative = inhibition, % (concentration not given with the values); 390,000 compounds, 0.02% hits; AID 624415; in the data active = activity change below about -50%; inconclusive = between about -30% and that limit;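 also: stimulus is agonist 54-4 at its EC80 concentration; % is scaled to controls: 0 for no effect and ±100 for the full control effect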
#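 Tet-induced TRPML1-DL cells loaded with Ca8 no-wash calcium dye were read kinetically on FDSS. Compound addition was followed by EC80 agonist 54-4 (4 uM final); inhibition was read over 110 s.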
# An asterisk follows results filed as active; ? = inconclusive; nt = no result given; [ ] = dose if it differs, or a comment. Sampled rows, rich in hits. Any-hit rate of the full collection: about 1.3%. Rule as the data show it, unless noted: active = activation above about 50%; inconclusive = mostly about 30% to 49%; inactive = weaker than that.
SMILES,IL-2 act,BRCA1 expr up,TRPML1 agonist,PKM2 activator,PTAP TSG101 blk,TRPML1 inh
O=C(Oc1ccc(Cl)c2ccccc12)N1CCCCC1,0,?,2,-4%,-3%,1
O=C(CN1CCCC1)Nc1ccc(NC(=O)Nc2ccccc2)cc1,0,2.8µM*,0,-19%,-3%,-6
C[C@H]1O[C@@H](O[C@H]2[C@@H](O)C[C@@H](O[C@H]3[C@@H](O)C[C@H](O[C@H]4CC[C@@]5(C)[C@H](CC[C@@H]6[C@@H]5CC[C@]5(C)[C@@H](C7=CC(=O)OC7)CC[C@]65O)C4)O[C@@H]3C)O[C@@H]2C)C[C@H](O)[C@@H]1O,nt,?,0,nt,nt,nt
CN(C)c1ccc(/C=C2\CCCN=C2c2cccnc2)cc1,nt,nt,nt,-13%,nt,nt
O=C1NC(=O)N(c2ccc3c(c2)OCO3)C(=O)/C1=C/c1cccs1,-2,-3%,1,11µM*,-8%,0
Cc1cc(/C=C2\C(=O)NC(=O)N(c3ccc(Cl)cc3)C2=O)c(C)n1-c1sc2c(c1C#N)CCCC2,-2,-13%,1,26%,3%,10
CCOCCSc1nc2c(c(-c3cccs3)c1C#N)CC/C2=C/c1cccs1,-2,-55%,0,-5%,?,16
CNC(C)Cc1ccccc1 (configuration not stated),1,5%,-1,nt,0%,-6
O=C(CSc1nnc(NC(=O)c2ccccc2F)s1)NCc1ccc(F)cc1,-3,5µM*,0,6%,-2%,-1
ClCCN(CCCl)/C(=C\c1ccccc1)c1ccnc2ccccc12,nt,nt,23,nt,nt,nt
COc1cccc(C2=NOC(C(=O)N3CCC4(CC3)OCCO4)C2)c1 (configuration not stated),-1,?,1,5%,-5%,-7
O=c1[nH]c(=O)n(Cc2ccco2)c(O)c1C=NCc1cccs1,-2,6%,0,28µM*,nt,-4
CC1(C)CSC(=NCc2ccccc2)N1,2,-83%,91*,0%,-2%,8
CCOC(=O)C1(CCc2ccccc2)CCN(Cc2cccc3cnccc23)CC1,-3,-38%,0,-6%,0%,25
CC(Cc1ccccc1)/[N+]([O-])=C\c1ccc(C(F)(F)F)cc1 (configuration not stated),1,10µM*,2,nt,1%,-5
O=[N+]([O-])c1cc(C(F)(F)F)c(Cl)c([N+](=O)[O-])c1Nc1ncc(C(F)(F)F)cc1Cl,nt,-69%,29,nt,nt,nt
Cc1ccc(-n2c(=S)[nH]c3ccccc3c2=O)cc1F,0,?,-1,nt,nt,-4
O=C(Oc1c(Cl)cc(Cl)c2ccccc12)N1CCCCC1,-1,16%,68*,-3%,-1%,-13
CN1C(=O)C(=Cc2ccc(Sc3ccccc3)o2)C(=O)N(C)C1=O,0,-12%,-1,20%,0%,-4
CCOC(=O)c1ccc(N2Cc3ccccc3C2=NC(=O)c2cccc([N+](=O)[O-])c2)cc1,1,5µM*,nt,nt,-1%,nt
Cc1cc(/C=C2\C(=O)NC(=O)N(c3cccc(F)c3)C2=O)c(C)n1-c1ccc(C(=O)O)c(Cl)c1,0,11%,0,1%[11.5 µM],1%,?
COC(=O)[C@@H]1N=C(c2ccc(OC)cc2)O[C@]12C(=O)N(Cc1ccccc1)c1ccccc12,-1,-24%,0,nt,nt,nt
COc1ccc2nc(NC3=NCCN3)sc2c1,1,1.3µM*,0,-2%,-1%,-15
CCCCn1c(O)c(/C=N/N2CCOCC2)c(=O)[nH]c1=S,-1,-24%,-1,-1%,0%,-3
O=C(Oc1ccc2ccccc2c1Cl)N1CCCC1,-3,4.5µM*,2,-3%,3%,30
SMILES,IL-2 act,BRCA1 expr up,TRPML1 agonist,PKM2 activator,PTAP TSG101 blk,TRPML1 inh
O=C(C1CCCN(S(=O)(=O)c2ccc(F)cc2)C1)N1CCOCC1 (configuration not stated),-2,?,0,nt,-1%,13
CC(C)(C)OC(=O)N(CCc1ccccc1)Cc1ccc(OCc2cccc(NC(=O)c3ccccc3)c2)cc1,-1,-32%,3,nt,?,-1
ClCCN(CCCl)c1ccc(C=Nc2ccc(/C=C/c3ccncc3)cc2)cc1,nt,nt,3,nt,nt,nt
O=C1NC(=O)C(=Cc2coc3ccc(O)cc3c2=O)C(=O)N1,0,-21%,0,32µM*,-10%,33
CCN(CC)c1ccc(/C=N/c2sc3c(c2C#N)C2CCN3CC2)c(O)c1,53*,-25%,?,-3%,?,-5
CCOC(=O)C1(CCc2ccccc2)CCN(Cc2cccc3c2OCO3)CC1,-4,-8%,2,32µM*,0%,4
O=C1NC(=O)C(=Cc2ccc(Sc3ccccc3)o2)C(=O)N1,0,-22%,0,20µM*,-5%,5
C/C(=C\c1ccc(N(C)C)cc1)[N+](=O)[O-],-5,-83%,5,-8%,-9%,14
CC1OC(O[C@H]2C[C@@H](O)[C@]3(CO)[C@H]4[C@H](O)C[C@]5(C)[C@@H](C6=CC(=O)OC6)CC[C@]5(O)[C@@H]4CC[C@]3(O)C2)C(O)C(O)C1O (some centres not stated),nt,-4%,-1,nt,nt,nt
Cc1ccc(N2Cc3ccccc3C2=N)cc1[N+](=O)[O-],1,-16%,0,2%,0%,5
O=C(c1cc2ccccn2n1)N1CCN(Cc2ccccc2)CC1,0,10µM*,0,-10%,-5%,13
ClCCN(CCCl)c1ccc(/C=C/c2sc3ccccc3[n+]2CCCCI)cc1,nt,17%,20,nt,nt,nt
CC[C@@]1(C(=O)OC)N[C@H](CN(C)C(=O)Nc2ccc(OC)cc2)[C@@H]2C(=O)N(Cc3ccccc3)C(=O)[C@@H]21,0,10µM*,0,nt,-3%,-8
CCN(CC)c1ccc(N=Cc2c(O)n(Cc3ccco3)c(=O)[nH]c2=O)cc1,84*,-41%,2,-1%,?,26
Nc1ccc2ccccc2c1,-4,24%,1,nt,-2%,14
CC1=CC[C@@H]2[C@@H](C1)c1c(O)cc(CC#CCCCNS(C)(=O)=O)cc1OC2(C)C,nt,nt,nt,8%,nt,nt
Cc1ccccc1N(CC(=O)NC1CCCC1)C(=O)c1csnn1,-5,10%,0,?,1%,-22
CCN1/C(=C/C=C/C2=[N+](CC)c3ccccc3C2(C)C)C(C)(C)c2ccccc21,-6,-86%,76*,nt,nt,-15
CN1C(=O)C(=Cc2coc3ccccc3c2=O)C(=O)N(C)C1=O,0,-8%,0,-2%,-3%,7
COc1ccc(-n2nc(C(=O)NCC(=O)N3CCC4(CC3)OCCO4)c3ccccc3c2=O)cc1OC,0,10µM*,0,0%,-1%,26
O=c1c2ccccc2[nH]c(=S)n1-c1ccc2c(c1)OCCO2,0,10µM*,0,-2%,-2%,19

# Assay outcomes deposited in PubChem BioAssay by National Center for Advancing Translational Sciences (NCATS).
